Results reported in PubChem BioAssay (EPA / NIEHS).
“And” between values parts separate entries of the source, which are not always exact repeats. Identical values can stand only once. Results filed as inconclusive are left out. A structure can be active in one record and inactive in another. The source made the active and inactive calls. How the source made its calls, unless noted: active means hit-call score of the fitted dose curve at least 0.9, where 1 is the maximum; inconclusive means response in the unintended direction; inactive means score below 0.9.

Columns and labels:
[1] = molecular target: Cellular tumor antigen p53 (Homo sapiens) (UniProt P04637); assay: TOX21_p53_BLA_p2_ratio: Tox21 HCT-116 p53 Agonism Beta-lactamase Assay, Ratio, Phase 2 (AID 2283592)
Procedure, shortened: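 Readout: blue/green (460/530 nm) FRET emission ratio after 2 h CCF4-AM loading at room temperature, excitation 405 nm. HCT116 p53 bla cells, 16 h compound exposure at 37C, 5% CO2; agonist direction fitted against DMSO baseline.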

[2] = TOX21_p53_BLA_p3_viability: Viability Assessment in the Tox21 HCT-116 p53 Agonism Beta-lactamase Assay, Phase 3 (AID 2283593);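 further: cells exposed to compound for 16 h before reading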
Procedure, shortened: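 HCT116 cells, 4000/well, dosed 5 h after plating by pin transfer (217-fold dilution from DMSO stock) and incubated 16 h at 37C, 5% CO2. Viability read as ATP luminescence with CellTiter-Glo after 30 min at room temperature.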

[3] = molecular target: Cellular tumor antigen p53 (Homo sapiens) (UniProt P04637); assay: TOX21_p53_BLA_p3_ratio: Tox21 HCT-116 p53 Agonism Beta-lactamase Assay, Ratio, Phase 3 (AID 2283596)
Procedure, shortened: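 Cells were seeded at 4000/well, rested 5 h at 37C, then dosed with DMSO compound solutions (217-fold dilution) for 16 h. CCF4-AM substrate was loaded for 2 h at room temperature, and the 460/530 nm emission ratio was fitted for gain of signal versus DMSO.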

[4] = TOX21_p53_BLA_p4_viability: Viability Assessment in the Tox21 HCT-116 p53 Agonism Beta-lactamase Assay, Phase 4 (AID 2283597);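 further: hits lower the luminescence signal meaning cytotoxicity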
Procedure, shortened: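 ATP content by CellTiter-Glo luminescence, 30 min RT, read after the beta-lactamase ratio step. Cells: HCT116, 4000/well, compound added after 5 h, exposure 16 h at 37C. Signal loss = reduced viability.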

[5] = molecular target: Cellular tumor antigen p53 (Homo sapiens) (UniProt P04637); assay: TOX21_p53_BLA_p5_ratio: Tox21 HCT-116 p53 Agonism Beta-lactamase Assay, Ratio, Phase 5 (AID 2283599)
Procedure, shortened: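 HCT-116 p53-bla cells (4000/well) plated 5 h, dosed with compound (217-fold DMSO dilution) for 16 h at 37 C; CCF4-AM substrate 2 h at room temperature. Activity is the 460/530 nm emission ratio (405 nm excitation), fitted in gain-of-signal direction versus DMSO.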

[6] = molecular target: Cellular tumor antigen p53 (Homo sapiens) (UniProt P04637); assay: TOX21_p53_BLA_p4_ratio: Tox21 HCT-116 p53 Agonism Beta-lactamase Assay, Ratio, Phase 4 (AID 2283601)
Procedure, shortened: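 HCT-116 p53 beta-lactamase reporter cells (4000/well) preincubated 5 h, then compound (217-fold dilution of DMSO stock) for 16 h at 37C. CCF4-AM substrate added 2 h at room temperature; 460/530 nm emission ratio fitted upward versus DMSO.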

[7] = TOX21_p53_BLA_p5_viability: Viability Assessment in the Tox21 HCT-116 p53 Agonism Beta-lactamase Assay, Phase 5 (AID 2283600)
Procedure, shortened: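 ATP luminescence (CellTiter-Glo, 30 min, RT) served as the viability read-out, with loss of signal indicating cytotoxicity. Compounds in DMSO were pinned at a 217-fold dilution onto 4000 cells/well and incubated 16 h, 37C.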

[8] = TOX21_TRB_BLA_Antagonist_Followup_viability: Viability Assessment in the Tox21 Thyroid Hormone Receptor beta Antagonism Beta-lactamase (BLA) Follow-Up Assay (AID 2283961)
Procedure, shortened: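 Viability read as CellTiter-Glo ATP luminescence (loss of signal = cytotoxicity) in the same plates as the TRβ-bla readout. TRβ-LBD/GAL4 UAS-bla HEK293T cells were exposed to compounds, 11 concentrations in triplicate, for 18 h at 37C/5% CO2.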

[9] = molecular target: THRB (gene 7068) (UniProt P10828); assay: TOX21_TRB_COA_Antagonist_Followup_ratio: Tox21 Thyroid Hormone Receptor beta Antagonism through Coactivator Recruitment Follow-Up Assay, Ratio (AID 2283967)
Procedure, shortened: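 GST-TRb LBD 5.0 nM + 0.10% BSA, compound added; fluorescein-SRC-2 peptide 200 nM, Tb-anti-GST Ab 2 nM. TR-FRET, ex 340 / em 520:495 ratio. Norm: DMSO 0%, T3 100%.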

[10] = molecular target: Retinoic acid receptor RXR-alpha (Homo sapiens) (UniProt P19793); assay: TOX21_TR_RXR_BLA_Antagonist_Followup_ratio: Tox21 Thyroid Hormone Receptor beta Retinoid X Receptor alpha (RXRa) Antagonism Beta-lactamase (BLA) Follow-Up Assay, Ratio (AID 2283972)
Procedure, shortened: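 Beta-lactamase reporter readout as cleaved/uncleaved substrate ratio (460:530 nm) after 2 h substrate loading at room temperature. GAL4-RXRa bla HEK293T cells were exposed 16 h at 37C to 11-point compound series; loss of signal scored against DMSO baseline.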

[11] = TOX21_TR_RXR_BLA_Antagonist_Followup_viability: Viability Assessment in the Tox21 Thyroid Hormone Receptor beta Retinoid X Receptor alpha (RXRa) Antagonism Beta-lactamase (BLA) Follow-Up Assay (AID 2283979)
Procedure, shortened: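 RXRa-bla HEK293T cells (2,500/well, phenol red-free DMEM, 2% charcoal-stripped FBS) were attached 5 h, then exposed to compounds at 11 concentrations in triplicate for 16 h at 37C. Viability measured by CellTiter-Glo ATP luminescence, bidirectional fitting versus DMSO.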

[12] = CCTE_Padilla_ZF_144hpf_TERATOSCORE: (Legacy) CCTE's 144 Hour Post-fertilization zebrafish Assay Teratoscore, Padilla Lab (AID 2283679; active means hit-call score of the fitted dose curve at least 0.9, where 1 is the maximum; inactive means score below 0.9;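 further: zebrafish embryos with chorions exposed by immersion from 6-8 hpf to 5 dpf with daily renewal; teratogenicity score from eye scoring of death hatching and malformations at 144 hpf; higher score means more developmental defects relative to DMSO baseline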)
Procedure, shortened: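 Larvae scored by eye at 144 hpf for death, hatching and malformations after a day in clean Hanks'. Before that, daily-renewed exposure at 80 uM (0.4% DMSO, 26C) from roughly 6-8 hpf through 5 dpf, 4 embryos per chemical.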

[13] = CCTE_Shafer_MEA_dev_firing_rate_mean: CCTE's Neural Network Formation Assay for Mean Firing Rate, Shafer Lab (AID 2284031; active means hit-call score of the fitted dose curve at least 0.9, where 1 is the maximum; inactive means score below 0.9;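 further: curve fitted for loss of firing so AC50 reflects decreased mean firing rate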)
Procedure, shortened: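 Steps: seed rat cortical cells (1.5 x 10^5/well) with laminin on PEI-coated MEA; dose day 0; record DIV 5/7/9/12, full media and compound exchange after DIV 5 and 9 recordings; compute well-mean firing rate AUC.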

[14] = CCTE_Shafer_MEA_dev_per_burst_spike_percent: CCTE's Neural Network Formation Assay for Percent of Spikes in a Burst, Shafer Lab (AID 2284032; active means hit-call score of the fitted dose curve at least 0.9, where 1 is the maximum; inactive means score below 0.9;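 further: fitted as a decrease in burst spike percentage below DMSO baseline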)
Procedure, shortened: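 Value is trapezoidal AUC over recordings on days 5, 7, 9 and 12 of the well-mean fraction of spikes falling in single-electrode bursts; rat cortical cultures exposed continuously from plating, treatment renewed DIV 5 and 9, fitted downward against DMSO.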

[15] = CCTE_Shafer_MEA_dev_active_electrodes_number: CCTE's Neural Network Formation Assay for Number of Active Electrodes, Shafer Lab (AID 2284040);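 further: potency for loss of active electrodes versus DMSO so lower counts are hits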
Procedure, shortened: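 Counts electrodes per well firing at least 5 spikes/min, recorded on days 5, 7, 9 and 12 in rat cortical cultures dosed continuously from plating (treatment refreshed DIV 5, 9). Value is the area under the curve over recordings, fitted downward relative to DMSO.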

[16] = CCTE_Shafer_MEA_dev_bursting_electrodes_number: CCTE's Neural Network Formation Assay for Number of Bursting Electrodes, Shafer Lab (AID 2284043);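 further: potency is for loss of bursting electrodes relative to DMSO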
Procedure, shortened: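 Rat cortical primary neurons, 48-well MEA, 16 electrodes/well; dosing DIV 0–12, re-dosed with full media change DIV 5, 9. Recordings DIV 5/7/9/12, AxIS adaptive spike detector; bursting electrode = ≥1 burst/2 min. AUC across days; loss of signal vs DMSO.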

[17] = CCTE_Shafer_MEA_dev_per_burst_interspike_interval: CCTE's Neural Network Formation Assay for Burst Interspike Interval, Shafer Lab (AID 2284044; active means hit-call score of the fitted dose curve at least 0.9, where 1 is the maximum; inactive means score below 0.9;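 further: potency for a decrease of within-burst interspike interval below DMSO level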)
Procedure, shortened: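 Readout is the average time between spikes inside single-electrode bursts, taken as a well mean across bursting electrodes. Cortical neurons from rat developed networks on MEA plates under continuous 12-day exposure; recordings on days 5, 7, 9 and 12 were integrated by trapezoidal AUC.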

[18] = CCTE_Shafer_MEA_dev_burst_duration_mean: CCTE's Neural Network Formation Assay for Mean Burst Duration, Shafer Lab (AID 2284045; active means hit-call score of the fitted dose curve at least 0.9, where 1 is the maximum; inactive means score below 0.9)
Procedure, shortened: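 Rat cortical cultures, 1.5 x 10^5 cells/well with laminin drop; continuous dosing days 0–12, media plus treatment refreshed DIV 5, 9. AxIS adaptive spike detection; mean single-electrode burst duration, AUC over four recordings, negative direction vs DMSO.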

[19] = CCTE_Shafer_MEA_dev_interburst_interval_mean: CCTE's Neural Network Formation Assay for Mean Interburst Interval, Shafer Lab (AID 2284046; active means hit-call score of the fitted dose curve at least 0.9, where 1 is the maximum; inactive means score below 0.9;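 further: well-mean interburst interval of bursting electrodes as AUC over four recording days; curve fitted for decrease in interburst interval relative to DMSO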)
Procedure, shortened: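 Network formation assay in primary rat cortical cultures, exposed from DIV 0 to 12. Mean interburst interval per well, integrated as AUC over four recordings.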

[20] = CCTE_Shafer_MEA_dev_network_spike_number: CCTE's Neural Network Formation Assay for Number of Network Spikes, Shafer Lab (AID 2284048; active means hit-call score of the fitted dose curve at least 0.9, where 1 is the maximum; inactive means score below 0.9;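 further: fit as a loss of signal meaning fewer network spikes than DMSO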)
Procedure, shortened: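 Rat cortical primary cultures on 48-well MEA (16 electrodes/well); continuous exposure DIV 0–12, full medium and treatment exchange DIV 5, 9. Readout: network spike count, AxIS adaptive detection, recordings DIV 5/7/9/12 collapsed to AUC; loss-of-signal fit, DMSO baseline.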

[21] = CCTE_Shafer_MEA_dev_network_spike_peak: CCTE's Neural Network Formation Assay for Mean Number of Electrodes in Network Spike, Shafer Lab (AID 2284049; active means hit-call score of the fitted dose curve at least 0.9, where 1 is the maximum; inactive means score below 0.9;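 further: fitted for loss of signal meaning fewer electrodes in network spikes than DMSO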)
Procedure, shortened: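 Network-spike peak electrode count from recordings on days 5, 7, 9 and 12 was combined as trapezoidal area under the curve. Rat cortical cultures were treated continuously from plating, with compound renewed at each feed (DIV 5, 9); fits versus DMSO.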

[22] = CCTE_Shafer_MEA_dev_spike_duration_mean: CCTE's Neural Network Formation Assay for Mean Spike Duration, Shafer Lab (AID 2284051; active means hit-call score of the fitted dose curve at least 0.9, where 1 is the maximum; inactive means score below 0.9;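 further: mean network spike duration pooled as area under curve over DIV 5 to 12 recordings; potency for a decrease in mean network spike duration versus DMSO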)
Procedure, shortened: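 With DMSO as baseline, loss of mean network spike duration was scored from extracellular recordings of rat cortical neurons on MEA plates. Exposure spanned plating to DIV 12; the four recording days were collapsed into one AUC value.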

[23] = CCTE_Shafer_MEA_dev_network_spike_duration_std: CCTE's Neural Network Formation Assay for Standard Deviation of Network Spike Duration, Shafer Lab (AID 2284052; active means hit-call score of the fitted dose curve at least 0.9, where 1 is the maximum; inactive means score below 0.9;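 further: area under curve of spike duration SD across recording days 5 to 12; hits are decreases in network spike duration SD versus DMSO vehicle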)
Procedure, shortened: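 Developing networks of rat cortical neurons were exposed over twelve days in vitro on 48-well MEA plates. Trapezoidal AUC of recordings (DIV 5–12) was analysed for signal loss relative to DMSO vehicle.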

[24] = CCTE_Shafer_MEA_dev_per_network_spike_spike_number_mean: CCTE's Neural Network Formation Assay for Mean Number of Spikes in a Network Spike, Shafer Lab (AID 2284053; active means hit-call score of the fitted dose curve at least 0.9, where 1 is the maximum; inactive means score below 0.9;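 further: fitted as decrease in spikes per network spike relative to DMSO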)
Procedure, shortened: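 First, rat cortical cells (1.5 x 10^5/well) were seeded onto MEA wells; second, dosing began at plating and was refreshed on DIV 5 and 9; finally, network-spike spike counts across DIV 5–12 were summarized as AUC.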

[25] = CCTE_Shafer_MEA_dev_per_network_spike_spike_percent: CCTE's Neural Network Formation Assay for Percent of Spikes in a Network Spike, Shafer Lab (AID 2284054; active means hit-call score of the fitted dose curve at least 0.9, where 1 is the maximum; inactive means score below 0.9)
Procedure, shortened: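 Read-out: percent of spikes falling in a 0.05 s window at network-spike peak, from spontaneous MEA recordings on days 5, 7, 9 and 12; trapezoidal AUC; loss of signal versus DMSO. Rat cortical cultures, compound present throughout.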

[26] = CCTE_Shafer_MEA_dev_LDH: CCTE's Lactate Dehydrogenase Assay for Cytotoxicity in the Neural Network Formation Assay, Shafer Lab (AID 2284068);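 further: exposure for twelve days from plating with re-dosing on DIV 5 and 9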
Procedure, shortened: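 Developing rat cortical networks on MEA plates are exposed to compound for 12 days from plating. LDH activity is measured spectrophotometrically, with DMSO as baseline.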

[27] = CCTE_Shafer_MEA_dev_AB: CCTE's Alamar Blue Assay for Cytotoxicity in the Neural Network Formation Assay, Shafer Lab (AID 2284083);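 further: resazurin reduction fluorescence as viability of cultured neurons; twelve days of exposure from plating with re-dosing on DIV 5 and 9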
Procedure, shortened: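 Cytotoxicity companion to the developmental MEA: primary rat cortical neurons, 12-day exposure starting day 0, compound refreshed DIV 5 and 9; resazurin fluorescence, fitted against DMSO vehicle.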

[28] = CCTE_Shafer_MEA_dev_mutual_information_norm: CCTE's Neural Network Formation Assay for Mutual Information Normalization, Shafer Lab (AID 2284091; active means hit-call score of the fitted dose curve at least 0.9, where 1 is the maximum; inactive means score below 0.9;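 further: mutual information between electrodes summarised as area under curve across four recording days; potency is for a decrease in mutual information relative to DMSO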)
Procedure, shortened: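 Neurons from rat cortex were seeded at 1.5 x 10^5 cells/well onto PEI-coated MEAs in a laminin drop, then exposed to compound from day 0 for twelve days. Network recordings on four days gave mutual information, summarised by AUC relative to DMSO.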

[29] = CCTE_Shafer_MEA_dev_correlation_coefficient_mean: CCTE's Neural Network Formation Assay for Mean Correlation Coefficient, Shafer Lab (AID 2284093; active means hit-call score of the fitted dose curve at least 0.9, where 1 is the maximum; inactive means score below 0.9;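 further: well mean pairwise spike train correlation integrated as AUC over recording days 5 to 12; potency fitted for loss of correlation relative to DMSO vehicle wells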)
Procedure, shortened: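 Extracellular firing from rat cortical networks on 48-well MEAs, DMSO-referenced, negative fitting direction. Compound present from plating to DIV12; mean pairwise correlation per well integrated over DIV5–12 recordings by trapezoidal AUC.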

Measured: AC50

Sequence of Cellular tumor antigen p53 (Homo sapiens) (P04637 whole entry, looked up): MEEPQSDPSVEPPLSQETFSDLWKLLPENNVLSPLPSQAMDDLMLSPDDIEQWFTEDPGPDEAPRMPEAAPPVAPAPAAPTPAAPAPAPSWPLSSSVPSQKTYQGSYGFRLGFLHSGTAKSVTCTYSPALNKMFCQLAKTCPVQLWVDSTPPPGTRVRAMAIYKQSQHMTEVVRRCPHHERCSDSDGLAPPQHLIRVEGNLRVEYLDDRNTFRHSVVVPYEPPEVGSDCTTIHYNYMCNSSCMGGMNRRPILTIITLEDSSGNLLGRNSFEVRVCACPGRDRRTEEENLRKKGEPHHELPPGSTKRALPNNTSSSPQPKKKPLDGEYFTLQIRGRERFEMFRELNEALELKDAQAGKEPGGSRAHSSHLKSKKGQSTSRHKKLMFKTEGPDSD
Sequence of Retinoic acid receptor RXR-alpha (Homo sapiens) (P19793 whole entry, looked up, the tested form may be a part): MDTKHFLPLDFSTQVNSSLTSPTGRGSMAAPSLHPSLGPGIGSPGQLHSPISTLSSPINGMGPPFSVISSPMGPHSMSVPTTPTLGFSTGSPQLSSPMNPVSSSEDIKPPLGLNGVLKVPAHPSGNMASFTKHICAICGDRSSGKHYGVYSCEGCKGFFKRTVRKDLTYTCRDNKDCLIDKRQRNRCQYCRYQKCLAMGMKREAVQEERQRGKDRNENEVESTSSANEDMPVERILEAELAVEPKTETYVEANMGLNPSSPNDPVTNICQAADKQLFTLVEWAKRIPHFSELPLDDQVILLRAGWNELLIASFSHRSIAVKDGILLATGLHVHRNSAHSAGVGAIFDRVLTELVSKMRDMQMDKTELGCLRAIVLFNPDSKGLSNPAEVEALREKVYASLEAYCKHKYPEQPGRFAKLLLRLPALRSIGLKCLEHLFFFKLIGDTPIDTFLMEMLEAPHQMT
Sequence of THRB (gene 7068) (P10828 whole entry, looked up, the tested form may be a part): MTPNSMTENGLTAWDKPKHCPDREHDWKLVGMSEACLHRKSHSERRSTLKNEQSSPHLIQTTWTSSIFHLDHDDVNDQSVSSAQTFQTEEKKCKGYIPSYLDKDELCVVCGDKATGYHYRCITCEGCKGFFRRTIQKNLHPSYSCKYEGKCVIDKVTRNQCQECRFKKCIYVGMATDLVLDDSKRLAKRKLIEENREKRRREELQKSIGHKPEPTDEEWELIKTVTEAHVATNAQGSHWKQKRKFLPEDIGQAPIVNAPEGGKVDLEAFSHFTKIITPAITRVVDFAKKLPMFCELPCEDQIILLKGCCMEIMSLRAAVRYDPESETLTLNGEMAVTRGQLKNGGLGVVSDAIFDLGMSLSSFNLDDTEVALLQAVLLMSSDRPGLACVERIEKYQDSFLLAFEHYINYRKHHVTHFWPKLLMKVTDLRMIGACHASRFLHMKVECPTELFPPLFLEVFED

CCCCCCCCS
inactive: [1] | [2] | [3] | [4] | [5] | [6]

Cc1ccc(O)c(C(=O)c2ccccc2)c1
inactive: [1] | [2] | [3] | [4] | [5] | [6]

Nc1c2ccccc2nc2ccccc12
inactive: [2] | [4] | [7] | [8] | [9] | [10]
active: [1] 2.18 µM and 2.99 µM | [3] 5.09 µM and 6.02 µM | [5] 3.58 µM and 3.94 µM | [6] 2.28 µM and 5.34 µM | [11] 10600 nM

CC(=O)[C@]1(O)Cc2c(O)c3c(c(O)c2[C@@H](O[C@H]2C[C@H](N)[C@H](O)[C@H](C)O2)C1)C(=O)c1c(O)cccc1C3=O
active: [1] 346 nM and 263 nM | [3] 222 nM and 212 nM | [6] 571 nM
inactive: [2] | [4] | [5] | [7] | [6]

CCCN1CCCC[C@H]1C(=O)Nc1c(C)cccc1C
inactive: [1] | [2] | [3] | [4] | [5] | [7] | [6]

CC[C@H](C)C(=O)O[C@H]1CCC=C2C=C[C@H](C)[C@H](CC[C@@H]3C[C@@H](O)CC(=O)O3)[C@H]21
inactive: [1] | [2] | [3] | [4] | [5] | [7] | [6] | [18]
active: [12] 8.02 nM and 2.39 nM | [13] 1.41 µM and 8.96 µM | [14] 1.4 µM and 2.83 µM | [15] 1.15 µM and 875 nM | [16] 924 nM and 911 nM | [17] 3.11 µM and 8.52 µM | [19] 3.03 µM and 2.52 µM | [20] 71.9 nM and 226 nM | [21] 960 nM and 912 nM | [22] 1.05 µM and 983 nM | [23] 665 nM and 700 nM | [24] 940 nM and 915 nM | [25] 277 nM and 554 nM | [26] 215 nM | [27] 687 nM and 2.01 µM | [28] 353 nM and 881 nM | [29] 571 nM and 928 nM
